# Test results published in PubChem BioAssay (Tox21).
# Several values for one entry are separate records, joined by “and”; a condition that tells them apart may be missing. Identical values can stand only once. Results filed as inconclusive are left out. A call without a number means that no potency is given here. Some compounds were tested as several samples or in several runs, with calls that do not always agree. Activity calls are given as the source filed them. The call rests on the fitted dose curve; in most records, active means well fitted curve in the direction sought with a large enough effect in the repeat runs; inconclusive means weak or mixed curves; inactive means no such curve, though single readings can be large; an effect the other way counts as inactive or inconclusive.
# What was measured:
# [1] = A CellTox Green Cytotoxicity Assay to monitor cytotoxicity in HEK293 cells - 8 hour (AID 1224884); further: nearly all actives have a fitted effect of over 35% in size
# How it was run: (§1)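 Fluorescence intensity, read at 0, 8, 16, 24, 32 and 40 h of compound treatment, reflected dye binding to DNA of dead HEK293 cells; compounds (23 nL, DMSO) were added 5 h after plating cells with reagent.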
# [2] = qHTS RealTime-Glo MT Cell Viability Assay in HepG2 cells - 16 hour (AID 1224885); further: nearly all actives have a fitted effect of over 50% in size
# How it was run: (§2)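 qHTS, HepG2, 600 cells/well, RealTime-Glo (NanoLuc + prosubstrate) added with cells; 5 h preincubation; DMSO compound addition; 37 C; luminescence at 0/8/16/24/32/40 h.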
# [3] = qHTS RealTime-Glo MT Cell Viability Assay in HEK293 cells - 8 hour (AID 1224887); further: nearly all actives have a fitted effect of over 50% in size; on activity change, negative = cytotoxicity: top concentration of the series differs between compounds
# How it was run: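 Viable HEK293 cells reduce a cell-permeant prosubstrate; the product diffuses out and is consumed by NanoLuc in the medium to give light. Compounds went in after a 5 h incubation and plates were read over the treatment course.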
# [4] = A CellTox Green Cytotoxicity Assay to monitor cytotoxicity in HEK293 cells - 16 hour (AID 1224888); further: nearly all actives have a fitted effect of over 35% in size
# How it was run: as §1
# [5] = qHTS RealTime-Glo MT Cell Viability Assay in HepG2 cells - 0 hour (AID 1224889); further: nearly all actives have a fitted effect of over 50% in size
# How it was run: as §2
# [6] = A CellTox Green Cytotoxicity Assay to monitor cytotoxicity in HepG2 cells - 8 hour (AID 1224890); further: nearly all actives have a fitted effect of over 45% in size
# How it was run: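 Using 1536-well format, dye-containing HepG2 suspension was seeded, allowed 5 h at 37 C/5% CO2, dosed by pintool with compounds, positive and negative controls, and imaged for fluorescence across 40 h.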
# [7] = qHTS assay to identify small molecule antagonists of the estrogen receptor alpha (ER-alpha) signaling pathway using the BG1 cell line in the presence of 0.1 nM 17-beta-estradiol - cell viability counter screen (AID 1259241); further: nearly all actives have a fitted effect of over 40% in size
# How it was run: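 Following 5 days in phenol red-free medium with charcoal-stripped serum, VM7Luc4E2 cells received test compounds alongside 0.1 nM 17beta-estradiol (final) at 37C for 22 hr. Live cells were then quantified via protease-substrate fluorescence.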
# [8] = qHTS assay to identify small molecule antagonists of the androgen receptor (AR) signaling pathway using the MDA cell line in the presence of 0.5 nM R1881 - cell viability counter screen (AID 1259242); further: nearly all actives have a fitted effect of over 45% in size
# How it was run: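 Viability of MDA-kb2 cells was multiplexed with the luciferase AR readout; after 16 hr with compounds and R1881 at 0.5 nM final, CellTiter-Fluor fluorescence was recorded.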
# [9] = biological target: Androgen receptor (Homo sapiens) (UniProt P10275); assay: qHTS assay to identify small molecule antagonists of the androgen receptor (AR) signaling pathway using the MDA cell line in the presence of 0.5 nM R1881 (AID 1259243); further: nearly all actives have a fitted effect of over 50% in size
# How it was run: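 Reporter cells cultured without CO2 receive test chemicals, then 0.5 nM R1881 final; after 16 hr at 37C, ONE-Glo is added and light output recorded.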
# [10] = qHTS RealTime-Glo MT Cell Viability Assay in HEK293 cells - 24 hour (AID 1224886); further: nearly all actives have a fitted effect of over 50% in size; on activity change, negative = cytotoxicity: top concentration of the series differs between compounds
# How it was run: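 Assay medium contained NanoLuc luciferase plus cell-permeant prosubstrate, added with HEK293 cells at 600 cells/well. After 5 h at 37 C/5% CO2 compounds were added; plates stayed at 37 C for 40 h with serial luminescence reads.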
# Potency means the concentration at half of the fitted maximal effect.
# Chain of Androgen receptor (Homo sapiens) (P10275 whole entry, looked up): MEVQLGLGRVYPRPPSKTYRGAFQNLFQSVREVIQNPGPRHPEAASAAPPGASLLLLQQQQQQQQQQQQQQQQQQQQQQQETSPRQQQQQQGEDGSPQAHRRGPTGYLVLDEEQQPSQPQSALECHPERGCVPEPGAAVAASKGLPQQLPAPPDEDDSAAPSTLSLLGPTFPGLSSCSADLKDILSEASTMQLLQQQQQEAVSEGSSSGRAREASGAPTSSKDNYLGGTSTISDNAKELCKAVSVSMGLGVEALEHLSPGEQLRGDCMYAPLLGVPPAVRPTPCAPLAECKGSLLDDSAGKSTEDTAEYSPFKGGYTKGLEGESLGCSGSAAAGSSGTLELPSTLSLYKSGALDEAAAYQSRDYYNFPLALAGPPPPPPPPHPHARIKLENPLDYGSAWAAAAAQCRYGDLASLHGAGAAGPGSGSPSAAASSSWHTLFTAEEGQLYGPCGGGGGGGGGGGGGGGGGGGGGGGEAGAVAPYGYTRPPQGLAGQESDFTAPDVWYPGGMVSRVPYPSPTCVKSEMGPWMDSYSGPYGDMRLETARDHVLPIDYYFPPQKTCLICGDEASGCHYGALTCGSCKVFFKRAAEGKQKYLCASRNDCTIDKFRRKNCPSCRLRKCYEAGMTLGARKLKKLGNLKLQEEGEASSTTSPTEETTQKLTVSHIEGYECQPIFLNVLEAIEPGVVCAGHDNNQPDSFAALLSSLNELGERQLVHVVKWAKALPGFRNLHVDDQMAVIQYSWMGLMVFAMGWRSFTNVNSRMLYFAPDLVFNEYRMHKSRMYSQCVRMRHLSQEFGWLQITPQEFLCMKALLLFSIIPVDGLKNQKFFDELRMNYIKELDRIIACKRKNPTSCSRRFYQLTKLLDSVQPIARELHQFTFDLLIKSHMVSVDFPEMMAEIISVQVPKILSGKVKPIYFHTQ
compound,measurement,setting,value
O=S(=O)(O)c1cc(S(=O)(=O)O)c2ccc3c(S(=O)(=O)O)cc(S(=O)(=O)O)c4ccc1c2c43,cytotoxicity increase,[1],-7.26% [at 15.8 µM] (inactive)
same,"activity change, negative = cytotoxic",[2],2.01% [at 15.8 µM] (inactive)
same,"activity change, negative = cytotoxicity",[3],-2.93% [at 15.8 µM] (inactive)
same,activity change,[4],"-3.56% [at 15.8 µM, stronger effect = higher value] (inactive)"
same,"activity change, negative = cytotoxicity",[5],4.18% [at 15.8 µM] (inactive)
same,cytotoxicity increase,[6],7.21% [at 15.8 µM] (inactive)
same,"activity change, negative = cytotoxicity",[7],-2.07% [at 19 µM] (inactive)
same,"viability change, negative = cytotoxic",[8],-1.34% [at 19 µM] (inactive)
same,"activity, negative = inhibition",[9],1.23% [at 19 µM] (inactive)
CCc1cccc(C)c1,Potency,[1],inactive
same,Potency,[2],inactive
same,Potency,[3],inactive
same,Potency,[4],inactive
same,Potency,[5],inactive
same,Potency,[6],inactive
same,Potency,[7],inactive
same,Potency,[8],inactive
CC1=C(/C=C/C(C)=C/C=C/C(C)=C\C=O)C(C)(C)CCC1,Potency,[1],inactive
same,Potency,[2],inactive
same,Potency,[3],inactive
same,Potency,[5],inactive
same,Potency,[6],inactive
same,Potency,[7],inactive
same,Potency,[8],inactive
Oc1ccc(-c2ccc(O)cc2)cc1,Potency,[1],inactive
same,Potency,[2],inactive
same,Potency,[3],inactive
same,Potency,[5],inactive
same,Potency,[6],inactive
same,Potency,[7],inactive
same,Potency,[8],inactive
COc1ccc(-n2nc(CCC(=O)N(C)O)cc2-c2ccc(Cl)cc2)cc1,Potency,[1],inactive
same,Potency,[2],inactive
same,Potency,[3],inactive
same,Potency,[4],inactive
same,Potency,[6],inactive
same,Potency,[7],inactive
same,Potency,[8],inactive
same,Potency,[9],inactive
CCCSS/C(CCO)=C(\C)N(C=O)Cc1cnc(C)nc1N,Potency,[1],inactive
same,Potency,[2],inactive
same,Potency,[3],inactive
same,Potency,[4],inactive
same,Potency,[5],inactive
same,Potency,[6],inactive
same,Potency,[7],inactive
same,Potency,[8],inactive
same,Potency,[9],inactive
C=CC(C)(CCC=C(C)C)OC(=O)/C=C/c1ccccc1 (stereo not given),Potency,[1],38.9 µM (active)
same,Potency,[2],inactive
same,Potency,[3],inactive
same,Potency,[4],27.5 µM (active)
same,Potency,[5],inactive
same,Potency,[6],43.6 µM (active)
same,Potency,[7],inactive
same,Potency,[8],inactive
same,Potency,[9],inactive
CCCCCCC(C)OC(=O)COc1nc(F)c(Cl)c(N)c1Cl (stereo not given),Potency,[1],inactive
same,Potency,[2],inactive
same,Potency,[4],inactive
same,Potency,[5],inactive
same,Potency,[6],inactive
same,Potency,[7],inactive
same,Potency,[8],inactive
Nc1cc(Cl)c([N+](=O)[O-])cc1O,Potency,[1],inactive
same,Potency,[2],inactive
same,Potency,[4],inactive
same,Potency,[5],inactive
same,Potency,[6],inactive
CO[Si](CCCNCCNCCN)(OC)OC,Potency,[1],inactive
same,Potency,[10],inactive
same,Potency,[3],inactive
same,Potency,[4],inactive
same,Potency,[5],inactive
same,Potency,[6],inactive
same,Potency,[7],inactive
same,Potency,[8],inactive
same,Potency,[9],inactive
O=C[C@H](O)[C@H](O)[C@H](O)CO,Potency,[1],inactive
same,Potency,[2],inactive
same,Potency,[4],inactive
same,Potency,[5],inactive
same,Potency,[6],inactive
same,Potency,[7],inactive
same,Potency,[8],inactive
same,Potency,[9],inactive
Nc1ccc2cc3ccc(N)cc3nc2c1,Potency,[1],49 µM (active) and 21.3 µM (active)
same,Potency,[10],2.45 µM (active) and 3.01 µM (active)
same,Potency,[3],24.5 µM (active)
same,Potency,[4],49 µM (active) and 21.3 µM (active)
same,Potency,[5],inactive
same,Potency,[6],49 µM (active) and 21.3 µM (active)
same,Potency,[9],inactive and 10.6 µM (active)
CC1CNCC(C)O1 (stereo not given),Potency,[1],inactive
same,Potency,[10],inactive
same,Potency,[3],inactive
same,Potency,[4],inactive
same,Potency,[5],inactive
same,Potency,[6],inactive
same,Potency,[7],inactive
same,Potency,[8],inactive
same,Potency,[9],inactive
C[C@@H]1CC[C@H]2C(C)(C)[C@H]3C[C@@]12CC[C@@]3(C)O,Potency,[1],43.6 µM (active)
same,Potency,[2],inactive
same,Potency,[4],43.6 µM (active)
same,Potency,[5],inactive
same,Potency,[6],inactive
same,Potency,[7],inactive
same,Potency,[8],inactive
same,Potency,[9],inactive
CCN(CC)c1cccc(C)c1,Potency,[1],inactive
same,Potency,[10],inactive
same,Potency,[3],inactive
same,Potency,[4],inactive
same,Potency,[5],inactive
same,Potency,[6],inactive
same,Potency,[7],inactive
same,Potency,[8],inactive
CCOC(=O)N1CCC(=C2c3ccc(Cl)cc3CCc3cccnc32)CC1,Potency,[1],inactive
same,Potency,[10],21.9 µM (active) and 16.9 µM (active)
same,Potency,[3],21.9 µM (active)
same,Potency,[4],inactive
same,Potency,[5],inactive
same,Potency,[6],inactive
same,Potency,[7],inactive
same,Potency,[8],inactive
CC[N+](CC)(CC)Cc1ccccc1,Potency,[1],inactive
same,Potency,[10],inactive
same,Potency,[3],inactive
same,Potency,[4],inactive
same,Potency,[5],inactive
same,Potency,[6],inactive
same,Potency,[7],inactive
same,Potency,[8],inactive
C[Si](C)O[Si](C)C,Potency,[1],inactive
same,Potency,[10],inactive
same,Potency,[3],inactive
same,Potency,[4],inactive
same,Potency,[5],inactive
same,Potency,[6],inactive
same,Potency,[8],inactive
same,Potency,[9],inactive
COC(=O)NCCC[Si](OC)(OC)OC,Potency,[1],inactive
same,Potency,[10],inactive
same,Potency,[3],inactive
same,Potency,[4],inactive
same,Potency,[5],inactive
same,Potency,[6],inactive
same,Potency,[7],inactive
same,Potency,[8],inactive
Oc1cc2ccccc2cc1O,Potency,[1],inactive
same,Potency,[2],inactive
same,Potency,[5],inactive
same,Potency,[6],inactive
same,Potency,[7],inactive
same,Potency,[8],inactive
same,Potency,[9],30.6 µM (active)
CC(COC(=O)c1ccccc1)OC(=O)c1ccccc1 (stereo not given),Potency,[1],inactive
same,Potency,[10],inactive
same,Potency,[3],inactive
same,Potency,[4],inactive
same,Potency,[5],inactive
same,Potency,[6],inactive
same,Potency,[7],inactive
same,Potency,[8],inactive
CCOC(=O)C1=C(C)NC(C)=C(C(=O)OCC)C1c1ccccc1/C=C/C(=O)OC(C)(C)C,Potency,[1],inactive
same,Potency,[10],inactive
same,Potency,[3],inactive
same,Potency,[4],inactive
same,Potency,[5],3.38 µM (active)
same,Potency,[6],inactive
same,Potency,[7],inactive
same,Potency,[8],inactive
same,Potency,[9],23.7 µM (active)
CC(=O)O[C@@H]1C[C@@H]2CC[C@@]1(C)C2(C)C,Potency,[1],inactive
same,Potency,[10],inactive
same,Potency,[3],inactive
same,Potency,[4],inactive
same,Potency,[5],inactive
same,Potency,[6],inactive
same,Potency,[7],inactive
same,Potency,[8],inactive
same,Potency,[9],inactive
O=C1OC(OC(=O)c2cccnc2Nc2cccc(C(F)(F)F)c2)c2ccccc21 (stereo not given),Potency,[1],inactive
same,Potency,[10],inactive
same,Potency,[3],inactive
same,Potency,[4],inactive
same,Potency,[5],inactive
same,Potency,[6],inactive
same,Potency,[7],inactive
same,Potency,[8],inactive
same,Potency,[9],inactive
CCC(C)c1cc([N+](=O)[O-])cc([N+](=O)[O-])c1OC(=O)OC(C)C (stereo not given),Potency,[1],inactive
same,Potency,[2],49 µM (active)
same,Potency,[4],inactive
same,Potency,[5],inactive
same,Potency,[6],inactive
same,Potency,[7],38.6 µM (active)
same,Potency,[9],38.6 µM (active)
CN(Cc1cc(Br)cc(Br)c1N)C1CCCCC1,Potency,[1],inactive
same,Potency,[2],inactive
same,Potency,[5],inactive
same,Potency,[8],inactive
CCN(CC)CCOC(=O)C1(C2CCCCC2)CCCCC1,Potency,[1],inactive
same,Potency,[2],inactive
same,Potency,[7],inactive
same,Potency,[8],inactive
CC(NCCC(c1ccccc1)c1ccccc1)c1ccccc1 (stereo not given),Potency,[1],inactive
same,Potency,[10],19 µM (active)
same,Potency,[3],21.3 µM (active)
same,Potency,[4],21.3 µM (active)
same,Potency,[5],inactive
same,Potency,[6],23.9 µM (active)
same,Potency,[7],inactive
same,Potency,[8],21.1 µM (active)
same,Potency,[9],21.1 µM (active)
Cc1cn[nH]c1,Potency,[1],inactive
same,Potency,[2],inactive
same,Potency,[5],inactive
same,Potency,[6],inactive
same,Potency,[7],inactive
same,Potency,[8],inactive
same,Potency,[9],inactive
C=C(c1ccc(C(=O)O)cc1)c1cc2c(cc1C)C(C)(C)CCC2(C)C,Potency,[1],inactive
same,Potency,[2],inactive
same,Potency,[5],inactive
same,Potency,[6],inactive
same,Potency,[7],inactive
same,Potency,[8],inactive
CCCC(C)CCC(C)=O (stereo not given),Potency,[1],inactive
same,Potency,[10],inactive
same,Potency,[3],inactive
same,Potency,[4],inactive
same,Potency,[5],inactive
same,Potency,[6],inactive
same,Potency,[7],inactive
same,Potency,[8],inactive
same,Potency,[9],inactive
NC(=O)c1nc(-c2cccc(-c3cc(F)ccc3OCC(F)(F)C(F)(F)F)c2)n[nH]1,Potency,[1],inactive
same,Potency,[2],inactive
same,Potency,[4],inactive
same,Potency,[5],inactive
same,Potency,[7],inactive
same,Potency,[8],inactive
same,Potency,[9],54.5 µM (active)
